Screens deposited in PubChem BioAssay by National Center for Advancing Translational Sciences (NCATS).
VDR inh = Inhibitors of the vitamin D receptor (VDR): qHTS. Vitamin D3 receptor (Homo sapiens), P11473. VDR-SRC2-3 peptide fluorescence polarization, 2 h. Potency, µM, for the others: max response, negative = inhibition, hits mostly inhibitors. 0.93% of 400,000 active. AID 504847, 2011; also: % is scaled to controls: 0 for no effect and ±100 for the full control effect
Target sequence (P11473 whole entry, looked up): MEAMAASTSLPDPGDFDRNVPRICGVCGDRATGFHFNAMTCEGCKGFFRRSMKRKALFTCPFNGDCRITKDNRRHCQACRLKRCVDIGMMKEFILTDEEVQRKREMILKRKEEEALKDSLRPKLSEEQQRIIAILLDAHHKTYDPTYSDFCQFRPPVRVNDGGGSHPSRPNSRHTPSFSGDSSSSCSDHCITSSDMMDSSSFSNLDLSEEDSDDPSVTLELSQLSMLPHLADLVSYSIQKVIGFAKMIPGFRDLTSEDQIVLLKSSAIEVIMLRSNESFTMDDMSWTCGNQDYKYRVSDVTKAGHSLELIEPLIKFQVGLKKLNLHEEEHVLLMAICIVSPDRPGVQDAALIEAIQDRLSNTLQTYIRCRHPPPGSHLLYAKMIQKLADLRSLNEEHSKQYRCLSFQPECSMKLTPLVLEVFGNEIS
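The screen uses fluorescence polarization to detect compounds that interfere with recruitment of the SRC2-3 coactivator peptide to VDR; plates are read after 2 h at room temperature.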
PKM2 activator = qHTS Assay for Activators of Human Muscle isoform 2 Pyruvate Kinase | purified PKM2, Kinase-Glo ATP luminescence, activation; response scale: 0% is enzyme alone, no compound | Potency, µM (series often up to 57.5 µM), for inactives: top-dose activation, most hits filed as activators | 0.34% of 260,000 active; also: % is scaled to controls: 0 for no effect and ±100 for the full control effect; nearly all actives have a fitted effect of over 55% in size
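Kinase-Glo luminescence reports ATP generated from ADP (0.1 mM) and PEP (0.5 mM) by purified hPK-M2 after 1 h at room temperature, pH 7.2 imidazole buffer; intermediate enzyme activity allows detecting inhibitors and activators.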
GCN5L2 inh = qHTS Assay for Inhibitors of GCN5L2; GCN5L2 HAT assay, ThioGlo1 CoA-SH fluorescence; Potency, µM (highest dose often 58.9 µM), without a hit: at the highest dose activity change, negative = inhibition, usual class: inhibitors; 0.21% of 390,000 active; AID 504327, 2011; also: % is scaled to controls: 0 for no effect and ±100 for the full control effect
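ThioGlo1-coupled HAT assay: 20nM GCN5L2, 70uM acetyl-CoA, 75uM H3(1-25) peptide, pH 7.5. Fluorescence read at 340/540nm at start and after 20 min at room temperature.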
PLK1 PBD inh = qHTS for Inhibitors of PLK1-PDB (polo-like kinase 1 - polo-box domain): Primary Screen | Plk1 PBD binding of FITC phosphopeptide, fluorescence polarization | Potency, µM, for the others: max response, negative = inhibition, actives largely listed as inhibitors | 2.8% of 360,000 active; also: series mostly up to about 57 µM; % is scaled to controls: 0 for no effect and ±100 for the full control effect; nearly all actives have a fitted effect of over 65% in size
GLS inhibitor = qHTS for Inhibitors of Glutaminase (GLS). Glutaminase kidney isoform, mitochondrial (Homo sapiens), O94925. GLS enzymatic activity, qHTS titration. Potency, µM (series often up to 45.5 µM), without a hit: top-dose activity change, negative = inhibition, most hits filed as inhibitors. 0.21% of 410,000 active; also: % is scaled to controls: 0 for no effect and ±100 for the full control effect
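Assay buffer: 45 mM KH2PO4 pH 8.2, 0.02% Tween-20. hKGA acts on L-glutamine (1 mM solution added); product glutamate is reported by an oxidase/peroxidase Amplex Red coupling, with fluorescence taken at baseline and 30 min.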
Mito fusion act = qHTS Assay for Small Molecule Inhibitors of Mitochondrial Division or Activators of Mitochondrial Fusion | Potency, µM (series often up to 46.1 µM), for the others: at the highest dose growth rescue (activation), actives largely listed as activators | S. cerevisiae fusion-defective mutant growth rescue, CellTiterGlo 48 h | 0.23% of 320,000 active | AID 485298, 2010; also: % of control where 0% means no effect; nearly all actives have a fitted effect of over 45% in size
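Temperature-sensitive fusion-defective S. cerevisiae (e.g. fzo1-1, mgm1-5) were grown with compound in YPEG medium (3% ethanol, 3% glycerol) for 48 hours at 37C. Growth rescue was measured as viability by CellTiterGlo luminescence after 10 minutes at ambient.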
The depositor's hits bear a star; ? = inconclusive; · = no result shown; [ ] = another dose, or the depositor's remark. Most compounds without a hit are left out; they make up all but 3.4% or so of the library. Calls follow the shape of the dose curve; as a rule, active = well fitted curve in the direction sought with a large enough effect; inconclusive = small, poorly fitted or top-dose-only effect, or another doubt; inactive = no such curve, though single readings can be large; an effect the other way counts as inactive or inconclusive. Potency is read from the fitted curve at half-maximal effect.

SMILES	VDR inh	PKM2 activator	GCN5L2 inh	PLK1 PBD inh	GLS inhibitor	Mito fusion act
CCOC(=O)c1c(S(=O)(=O)Nc2ccc(C)cn2)c(C)n(C)c1C	?	·	-15.5%	21.2µM*	18.6%	1.2%
COc1ccc(C(=O)Nc2ccnn2C2CCN(Cc3ccccn3)CC2)cc1	0.3%	-6.3%	-0.9%	-17.0%	0.6%	-1.1%
N[C@@H](C(=O)N[C@@H]1C(=O)N2C(C(=O)O)=C(CSc3cn[nH]n3)CS[C@H]12)c1ccc(O)cc1	·	·	·	·	6.31µM*	·
C=CCn1c(=O)c2c(nc3n2CCS3)n(C)c1=O	-3.5%	-2.7%	-0.2%	-8.7%	-1.5%	-6.0%
ONCc1ccccc1	-2.3%	·	-2.1%	·	·	·
N#Cc1c(-c2ccncc2)c2c([nH]c1=S)CCCC2	-13.9%	-64.8%	?	26.7µM*	-9.3%	-1.0%
Cc1cccc(C(=O)OCC(=O)Nc2ccc3c(c2)OCCO3)c1O	7.9%	·	-4.5%	-4.9%	-1.2%	2.7%
O=C(O)c1ccc(-c2ccc(/C=c3/sc4nc5ccccc5n4c3=O)o2)cc1Cl	?	·	-16.9%	-25.9%	10µM*	9.7%
Cc1cc(C(=O)OCC(=O)NC(C)C)c2ccccc2n1	?	1.0%	4.0%	11.9µM*	?	1.3%
N#Cc1c(N)n(CCNC(=O)c2ccc(Cl)cc2)c2nc3ccccc3nc12	-15.9%	28.2µM*	-8.2%	-12.0%	-12.4%	-1.8%
O=C(NCCc1ccc(F)cc1)C(=O)NCC(c1cccs1)S(=O)(=O)c1ccc(Cl)cc1 (stereo unspecified)	7.9%	·	7.2%	·	0.2%	·
C=CCNc1nc(Cl)nc(Nc2cc(Cl)ccc2OC)n1	?	-3.0%[11.5 µM]	1.4%	21.2µM*	-9.2%	2.3%
O=S(=O)(O)c1c(NS(=O)(=O)c2ccccc2)ccc2ccccc12	1.8%	·	·	·	·	·
O=C1C=CC(=O)N1N(c1ccccc1)c1ccccc1	12.6µM*	20.7%	-5.6%	4.74µM*	9.0%	-2.7%
O=C(O)c1ccc(S(=O)(=O)c2ccccc2C(=O)O)c([N+](=O)[O-])c1	-0.4%	·	4.5%	-15.5%	-6.8%	1.3%
Cc1ccc2c(nc3s/c(=C\c4ccc(-c5ccccc5C(=O)O)o4)c(=O)n32)c1C	-13.5%	·	-9.4%	-20.3%	?	?
CCCC(=O)Nc1nc2c(ncn2[C@@H]2O[C@H]3COP(=O)(O)O[C@@H]3[C@@H]2OC(=O)CCC)c(=O)[nH]1	1.4%	·	0.0%	·	·	·
O=C(Nc1n[nH]c(=S)s1)c1ccco1	-23.4%	-47.3%	31.6µM*	?	-13.1%	6.5%
Cc1ccc(C(=O)C2=C(O)C(=O)N(Cc3ccco3)C2c2cccc(Cl)c2)o1 (stereo unspecified)	?	1.8%	-11.3%	-12.1%	-18.7%	3.0%
CCc1ccc(CN/C=C/C(=O)c2ccc(Br)cc2)cc1	-11.7%	-0.5%	-0.8%	23.8µM*	-10.2%	4.9%
O=C(c1ccc(C(F)(F)F)n(Cc2ccc(Cl)cc2)c1=O)N1CCOCC1	?	·	-5.1%	-5.9%	0.5%	-25.4%
OCc1nn2c(c1Br)NC(c1ccccc1)CC2C(F)(F)F (stereo unspecified)	?	4.1%	-2.6%	7.52µM*	10.4%	3.1%
COc1ccc(S(=O)(=O)N2CCN(C(=O)NCc3ccccc3)CC2)cc1	9.0%	7.08µM*	-18.1%	1.6%	9.1%	2.6%
CSCCC(C(=O)Nc1c(C)cccc1C)N1CCN(c2ccc(C(F)(F)F)cn2)CC1 (stereo unspecified)	·	·	·	6.0%	1.2%	·
Clc1ccc(Cc2nn3c(Cn4nnc5ccccc54)nnc3s2)cc1	-22.5%	14.0%	-2.9%	26.7µM*	-0.4%	5.1%
